Screening results (PubChem BioAssay)
The list is not random: actives were taken first. Their share in the collection is about 3%.
Tau fibril ThT = tau fibrillization inhibition (ThT binding); P10636; recombinant tau K18 P301L, heparin-induced fibrillization, ThT fluorescence; Potency, µM (series often up to 57.4 µM), usual class: inhibitors; hit rate 2.1% among 270,000; further: nearly all actives have a fitted effect of over 55% in size
Target sequence (P10636 561-689 P618L limits assumed): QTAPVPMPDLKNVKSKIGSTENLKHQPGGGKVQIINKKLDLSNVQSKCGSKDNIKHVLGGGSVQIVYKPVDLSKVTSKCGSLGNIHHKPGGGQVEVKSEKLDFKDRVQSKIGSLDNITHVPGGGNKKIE
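Heparin-induced fibrillization of the P301L-mutant K18 repeat-domain fragment of human tau was followed by ThT binding in quantitative high-throughput format.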
Coupling enz = counter-screen for Giardia aldolase inhibitors: coupling enzyme system | coupling enzyme system counterscreen, AmpLite Red fluorescence | activity change, negative = inhibition, % at 58.2 µM, hits read low | hit rate 0.67% among 290,000; in the data active means activity change below about -30%
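Counterscreen lacking aldolase: glyceraldehyde-3-phosphate coupling-enzyme reagent preincubated 10 min at RT with compound (at 57.5 uM final), then substrate/coupling system with AmpLite Red added; fluorescence read at 525/598 nm after 20 min RT.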
Tau FP inhib = inhibitors of human tau fibril formation | K18 P301L tau heparin fibrillization, Alexa594 FP, 6 h | Potency, µM (top dose mostly 57.7 µM), hits mostly inhibitors | hit rate 0.39% among 280,000 | AID 1468; further: nearly all actives have a fitted effect of over 55% in size
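Quantitative HTS format: compounds meet 15 uM recombinant K18 P301L tau and Alexa 594-tau tracer in 100 mM sodium acetate pH 7; 20 uM heparin triggers fibrillization at 37 C over 6 hr; FP gives the signal.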
KDM4E inh = blocks human JMJD2E demethylase activity. JMJD2E catalytic domain, FDH-coupled NADH fluorescence (FDH is formaldehyde dehydrogenase). Potency, µM (titrated, usually from 57.1 µM), hits mostly inhibitors. B2RXH2. hit rate 1.6% among 230,000; active means well fitted inhibition curve with a large enough effect, not every such curve was filed as active; inconclusive means small, poorly fitted or top-dose-only effect, or another doubt; inactive means no such curve, though single readings can be large or run the other way; further: nearly all actives have a fitted effect of over 50% in size
Target sequence (B2RXH2 1-337 limits assumed): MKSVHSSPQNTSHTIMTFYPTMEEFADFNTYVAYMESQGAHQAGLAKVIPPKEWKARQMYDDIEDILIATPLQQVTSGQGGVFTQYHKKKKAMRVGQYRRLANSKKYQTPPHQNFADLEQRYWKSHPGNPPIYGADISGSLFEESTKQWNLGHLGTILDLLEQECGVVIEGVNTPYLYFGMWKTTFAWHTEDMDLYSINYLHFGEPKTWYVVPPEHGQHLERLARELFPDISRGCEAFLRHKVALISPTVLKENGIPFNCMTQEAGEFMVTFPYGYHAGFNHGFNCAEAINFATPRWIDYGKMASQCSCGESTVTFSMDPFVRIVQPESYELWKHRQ
Tau fluor cs = counter-screen for tau fibril formation inhibitors; tau K18 P301L Alexa594 fluorescence, heparin fibrillization; Potency, µM (doses to about 57.7 µM); AID 1463; hit rate 0.93% among 280,000; further: nearly all actives have a fitted effect of over 55% in size
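Human tau K18 P301L (15 uM unlabeled, 0.24 uM Alexa 594-labeled) in 100 mM sodium acetate pH 7 with 20 uM heparin, 6 hr at 37 C. ThT 30 uM added, 1 hr ambient; Alexa 594 FP and total fluorescence read at 555/632 nm.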
Hits are given with their value; – = inactive; ? = inconclusive; · = not tested or not shown; [ ] = another dose, or the depositor's remark. Unless noted, the call rests on the fitted dose curve; in most records, active means well fitted curve in the direction sought with a large enough effect; inconclusive means small, poorly fitted or top-dose-only effect, or another doubt; inactive means no such curve, though single readings can be large; an effect the other way counts as inactive or inconclusive.

SMILES	Tau fibril ThT	Coupling enz	Tau FP inhib	KDM4E inh	Tau fluor cs
CCc1nn2c(=O)cc(COC(=O)c3ccccc3NC(=O)COc3ccc(C)c(C)c3)nc2s1	–	·	–	·	–
Cn1cnnc1SCC(=O)c1ccc(O)c(O)c1	–	–	–	10µM	–
Cn1cc(/C=C2\SC(=S)N(NC(=O)c3cccc(Cl)c3)C2=O)c2ccccc21	?	–	–	–	–
COc1cc(Cl)c(C)cc1NC(=O)CCCN1C(=O)C(c2ccccc2)Oc2cccnc21 (stereo unspecified)	–	·	–	·	–
CC(=O)Nc1ccc(S(=O)(=O)N2CCN(c3ccc(C)c(C)c3)CC2)cc1	–	·	–	·	?
C/C(=N\NC(=O)c1ccccc1O)C1CC1	·	–	·	·	·
Cc1cccc(Nc2nc(-c3ccc4c(c3)OCCO4)cs2)c1	7.1µM	–	–	–	13µM[quencher]
Cc1ccccc1Nc1oc(-c2ccccc2)nc1-c1cccs1	–	–	–	–	–
CN(C)C(=S)N=Nc1[nH]c2ccccc2c1O	16µM	–	–	–	–
Oc1ccc(Br)cc1/C=N/Nc1nc(N2CCCCC2)nc(N2CCOCC2)n1	–	–	?	–	?
COc1ccc(Nc2nc(N)nc(CSC(=S)N3CCCCC3C)n2)cc1 (stereo unspecified)	?	–	–	–	10µM[quencher]
O=C(N/N=C/c1ccc(N2CCOCC2)cc1)c1ccc(O)cc1	5.01µM	–	–	?	–
O=C(N/N=C/C=C/c1ccco1)c1ccncc1	–	–	–	?	–
C/C(=C\C(=S)Nc1ccccc1)Nc1ccc2ccccc2c1	13µM	-37	?	?	?
NCCCC[C@H](NC(=O)[C@H](Cc1c[nH]c2ccccc12)NC(=O)[C@H](CC(=O)O)NC(=O)[C@H](Cc1cnc[nH]1)NC(=O)[C@H](CO)NC(=O)[C@H](Cc1c[nH]c2ccccc12)NC(=O)[C@H](Cc1cnc[nH]1)NC(=O)[C@@H]1CCC(=O)N1)C(=O)N1CCC[C@H]1C(=O)NCC(N)=O	·	–	·	·	·
CC(=O)c1c(N=CN(C)C)nc(C)nc1-c1ccccc1	–	–	–	–	–
Cc1cc(N2CCOCC2)nc2ccc(NC(=S)N3CCCCC3C)cc12 (stereo unspecified)	11.2µM	–	–	?	15.8µM[quencher]
COc1ccc(-c2[nH]n(-c3ccc([N+](=O)[O-])cc3)c(=O)c2C=NCc2ccc(F)cc2)cc1	?	–	–	–	–
O=c1nc(/C=C/c2ccc(O)c(O)c2)oc2ccccc12	?	–	–	13µM	–
CC(C)Cn1cc(NC(=O)Nc2cccc(C(F)(F)F)c2)c2ccccc2c1=O	–	·	?	·	8.9µM[quencher]
CCOCC(=O)N1CCC(Cc2ccccc2)CC1	–	–	–	–	–
Oc1ccc(/C=N/Nc2nc(N3CCCCCC3)nc(N3CCCCCC3)n2)c(O)c1	?	–	–	–	10µM[quencher]
COc1ccc(C)cc1Nc1nc(N)c2cc(OC)c(OC)cc2n1	–	–	?	·	20µM[quencher]
COCCNC(=O)CSc1nc(-c2ccc(C)cc2)[nH]c1-c1ccc(OC)cc1	–	·	?	·	–
O=C(Nc1ccc(F)c(Cl)c1)N1CC=C(c2c[nH]c3ccccc23)CC1	6.3µM	·	?	·	7.9µM[quencher]
SMILES	Tau fibril ThT	Coupling enz	Tau FP inhib	KDM4E inh	Tau fluor cs
O=[N+]([O-])c1ccc2c(c1N1CCCCC1)=NC1(CCCCC1)[N+]=2[O-]	12.6µM	–	?	–	?
CC(/C=C/c1ccco1)=N/NC(=O)CNc1ccccc1C	?	–	–	–	–
CC(=O)N1N=C(c2ccccc2)OC1c1ccc([N+](=O)[O-])s1 (stereo unspecified)	?	–	?	14µM	–
CCC1=Nc2cc(C(=O)NCC3CCCO3)ccc2Sc2ccc(Cl)cc21 (stereo unspecified)	–	–	–	–	–
Cc1cc(Nc2cccc(Cl)c2)nc2ccc(NC(=O)COc3ccc(Cl)cc3)cc12	?	·	–	·	7.94µM[quencher]
CC(Oc1ccc(Cl)cc1Cl)c1nc(-c2ccc(NC(=O)c3cccnc3)cc2)no1 (stereo unspecified)	–	–	15.8µM	–	?
Cn1/c(=N/N=C/c2ccc([N+](=O)[O-])cc2)sc2ccccc21	?	–	–	–	–
O=C(NN1C(=O)/C(=C/C=C/c2ccccc2)SC1=S)c1ccncc1	11µM	–	–	–	?
CCn1c(O)c(N=Nc2ccc(Cl)c(C(=O)O)c2)c2ccccc21	4.5µM	–	–	–	–
COC(=O)C[C@H]1c2ccccc2C2=C(C[C@@H](C)[C@H]3C(=O)N(c4ccccc4)C(=O)[C@@H]23)N1C(=O)OC	–[11.5 µM]	–	–[11.6 µM]	–[11.4 µM]	–[11.6 µM]
CC(=O)Oc1c(C)cc(Cl)cc1C(=O)Nc1ccc([N+](=O)[O-])cc1Cl	2.8µM	–	–	–	?
COc1cccc(Nc2ccc(Nc3cccc(OC)c3)nn2)c1	?	–	–	–	13µM[quencher]
CSC1=N/C(=C\c2ccc(F)cc2)C(=O)S1	?	–	–	–	–
CC(=O)OCC(=O)Nc1ccc(SC(F)F)cc1	–	–	–	–	–
CCCCN(CC)c1nc(N)c2c(N)nc(OCC)cc2c1C#N	?	-48	–	?	16µM[quencher]
C/C1=C2N=C(/C=C3N=C(/C(C)=C4\[N-]C(C)(C5N=C1C(C)(CCC(=O)NCC(C)OP(=O)([O-])O[C@H]1C(O)C(n6cnc7cc(C)c(C)cc76)O[C@@H]1CO)C5CC(N)=O)C(C)(CC(N)=O)C4CCC(N)=O)C(C)(CC(N)=O)C\3CCC(N)=O)C(C)(C)C/2CCC(N)=O.[CH2-]C1OC(n2cnc3c(N)ncnc32)C(O)C1O.[Co] (stereo partly specified)	10µM	–	13µM	14µM	?
O=C(NC1(O)C(=O)c2ccccc2C1=O)c1c(Cl)cccc1Cl	·	–	?	?	–
CC(=O)OCC(=O)Nc1ccc([N+](=O)[O-])cc1Cl	–	–	–	–	–
COc1cccc(C(=O)Nc2ccc3nc(N4CCN(c5ncccn5)CC4)cc(C)c3c2)c1OC	8.91µM	–	–	?	–
CO/N=C(\C)CCN1CCc2nc(-c3ccccc3)c(-c3ccccc3)cc2C1	–[11.5 µM]	–	?	·	–[11.6 µM]
O=C(CCCCCn1c(=O)c2sccc2n(Cc2ccc(Cl)cc2)c1=O)NCc1ccc2c(c1)OCO2	–	·	–	·	–
C=CCC1(O)C(=O)N2C(=C1C(=O)OCC)c1ccc3ccccc3c1CC2(C)C (stereo unspecified)	–	–	–	–	–
CC(=O)N[C@H]1CSSC[C@@H](C(=O)N2CCC[C@H]2C(=O)N2CCC[C@H]2C(=O)N[C@@H](CCCCN)C(=O)N[C@@H](CC(=O)O)C(N)=O)NC(=O)CNC(=O)[C@H](Cc2c[nH]c3ccccc23)NC(=O)[C@H](CCCNC(=N)N)NC(=O)[C@@H](Cc2ccc(Cl)c(Cl)c2)NC(=O)[C@H](Cc2cnc[nH]2)NC(=O)[C@H](CCC(=O)O)NC1=O	·	–	·	·	·
CC(=O)Nc1ccccc1	–	–	–	–	–
O=C(Nn1c(O)c(C=C2N=c3ccccc3=N2)sc1=S)c1ccccc1	14µM	–	–	–	14µM[quencher]
SMILES	Tau fibril ThT	Coupling enz	Tau FP inhib	KDM4E inh	Tau fluor cs
O=C(Nc1ccc2[nH]c(=S)sc2c1)Nc1ccccc1F	11µM	–	–	–	11µM[quencher]
Cc1cc(NC(=O)Nc2ccc3c(ccn3C)c2)sn1	?	–	?	–	12.6µM[quencher]
COc1ccc(Nc2cc(C)c3cc(NC(=O)Cc4ccc(Cl)cc4)ccc3n2)cc1	11.2µM	·	–	·	5.01µM[quencher]
Cc1ccc(N2CCN(Cc3nnc(-c4ccc5c(c4)OCO5)o3)CC2)c(C)c1	–	·	–	·	–
Cc1c(C(=O)N2CCC(C)CC2)c(S(=O)(=O)N2CCN(c3ccc(Cl)cc3)CC2)c(C)n1C	–	·	–	·	–
COc1ccc2cc(C(=O)NCc3ccccc3)c(=Nc3ccc(C(=O)O)cc3)oc2c1	?	–	–	?	–
Nc1ccc(N2CCOCC2)c2nonc12	14.1µM	-48.3	?	–	?
